According to PubChem BioAssay (Tox21):
Values joined by “and” are separate entries in the source; they are usually repeats but may differ in a detail not shown here. Equal values may be shown once. Results filed as inconclusive are left out. Where a structure was tested more than once in an assay, its records may differ in their call. Active and inactive are the calls of the source. The call rests on the fitted dose curve; in most records, active means well fitted curve in the direction sought with a large enough effect in the repeat runs; inconclusive means weak or mixed curves; inactive means no such curve, though single readings can be large; an effect the other way counts as inactive or inconclusive.

Columns and labels:
[1] = qHTS RealTime-Glo MT Cell Viability Assay in HEK293 cells - 16 hour (AID 1224872); further: top concentration of the series differs between compounds; nearly all actives have a fitted effect of over 50% in size
Method in brief: (§1)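 HEK293 cells were seeded at 600 cells/well together with NanoLuc luciferase and cell-permeant prosubstrate, preincubated 5 h at 37 C/5% CO2, then given compound in DMSO by pintool. Luminescence from viable-cell prosubstrate reduction was read repeatedly over 40 h.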

[2] = qHTS RealTime-Glo MT Cell Viability Assay in HepG2 cells - 8 hour (AID 1224873); further: nearly all actives have a fitted effect of over 55% in size
Method in brief: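 HepG2 cells (600/well) mixed with RealTime-Glo MT reagent, settled 5 h at 37 C/5% CO2 before compound addition. Nonlytic NanoLuc luminescence from viable-cell prosubstrate reduction read repeatedly during 40 h treatment at 37 C.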

[3] = qHTS RealTime-Glo MT Cell Viability Assay in HEK293 cells - 40 hour (AID 1224874); conditions: RealTime-Glo luminescence; max response: stronger effect = lower value; further: nearly all actives have a fitted effect of over 50% in size
Method in brief: (§2)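 600 HEK293 cells per well, dispensed already mixed with RealTime-Glo MT reagents. Compound dosing came 5 h later. The same wells were read for luminescence at 0, 8, 16, 24, 32 and 40 h of exposure at 37 C.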

[4] = A CellTox Green Cytotoxicity Assay to monitor cytotoxicity in HEK293 cells - 24 hour (AID 1224875); further: series mostly up to about 77 µM; nearly all actives have a fitted effect of over 45% in size
Method in brief: (§3)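 Dead-cell fluorescence measured kinetically: asymmetric cyanine dye, HEK293, 600 cells/well, 5 h settle, 23 nL cpd/DMSO, 37 C, reads 0–40 h every 8 h.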

[5] = A CellTox Green Cytotoxicity Assay to monitor cytotoxicity in HepG2 cells - 16 hour (AID 1224876); further: nearly all actives have a fitted effect of over 45% in size
Method in brief: (§4)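 First, HepG2 cells (600/well) mixed with reagent were plated; second, after 5 h at 37 C they received compounds via pintool; third, fluorescence was measured at 0 h through 40 h at 8 h intervals.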

[6] = qHTS RealTime-Glo MT Cell Viability Assay in HepG2 cells - 32 hour (AID 1224877); further: nearly all actives have a fitted effect of over 55% in size
Method in brief: (§5)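 HepG2 cells were seeded at 600 cells/well together with NanoLuc luciferase and a cell-permeant prosubstrate, preincubated 5 h at 37 C/5% CO2, then pin-dosed with compounds in DMSO. Nonlytic luminescence from viable cells was read at each time point.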

[7] = A CellTox Green Cytotoxicity Assay to monitor cytotoxicity in HepG2 cells - 24 hour (AID 1224878); further: nearly all actives have a fitted effect of over 45% in size
Method in brief: as §4

[8] = A CellTox Green Cytotoxicity Assay to monitor cytotoxicity in HepG2 cells - 40 hour (AID 1224879); further: nearly all actives have a fitted effect of over 40% in size
Method in brief: as §4

[9] = qHTS RealTime-Glo MT Cell Viability Assay in HEK293 cells - 0 hour (AID 1224880); further: top concentration of the series differs between compounds; nearly all actives have a fitted effect of over 45% in size
Method in brief: as §2

[10] = A CellTox Green Cytotoxicity Assay to monitor cytotoxicity in HEK293 cells - 32 hour (AID 1224881); further: nearly all actives have a fitted effect of over 40% in size
Method in brief: as §3

[11] = A CellTox Green Cytotoxicity Assay to monitor cytotoxicity in HepG2 cells - 0 hour (AID 1224882); further: nearly all actives have a fitted effect of over 35% in size
Method in brief: as §4

[12] = A CellTox Green Cytotoxicity Assay to monitor cytotoxicity in HEK293 cells - 8 hour (AID 1224884); further: nearly all actives have a fitted effect of over 35% in size; further: potency means the concentration at half of the fitted maximal effect
Method in brief: as §3

[13] = qHTS RealTime-Glo MT Cell Viability Assay in HepG2 cells - 16 hour (AID 1224885); further: nearly all actives have a fitted effect of over 50% in size
Method in brief: as §5

[14] = qHTS RealTime-Glo MT Cell Viability Assay in HEK293 cells - 24 hour (AID 1224886); further: top concentration of the series differs between compounds; nearly all actives have a fitted effect of over 50% in size
Method in brief: as §1

[15] = qHTS RealTime-Glo MT Cell Viability Assay in HEK293 cells - 8 hour (AID 1224887)
Method in brief: as §2

[16] = A CellTox Green Cytotoxicity Assay to monitor cytotoxicity in HEK293 cells - 16 hour (AID 1224888); further: nearly all actives have a fitted effect of over 35% in size
Method in brief: as §3

[17] = qHTS RealTime-Glo MT Cell Viability Assay in HepG2 cells - 0 hour (AID 1224889); further: nearly all actives have a fitted effect of over 50% in size
Method in brief: as §5

[18] = A CellTox Green Cytotoxicity Assay to monitor cytotoxicity in HepG2 cells - 8 hour (AID 1224890); further: nearly all actives have a fitted effect of over 45% in size
Method in brief: as §4

[19] = qHTS assay to identify small molecule antagonists of the estrogen receptor alpha (ER-alpha) signaling pathway using the BG1 cell line in the presence of 0.1 nM 17-beta-estradiol - cell viability counter screen (AID 1259241); further: nearly all actives have a fitted effect of over 40% in size
Method in brief: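 Viability in VM7Luc4E2 cells after 22 hr compound exposure under 0.1 nM 17beta-estradiol stimulation, by CellTiter-Fluor.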

[20] = A CellTox Green Cytotoxicity Assay to monitor cytotoxicity in HepG2 cells - 32 hour (AID 1224883); further: nearly all actives have a fitted effect of over 50% in size
Method in brief: as §4
On the % scale 0 is the no-effect control and ±100 the full control effect.

Nc1c2c(nc3ccccc13)CCCC2
inactive: Potency [1] | Potency [2] | max response [3] -28% and -11.6% and 18.3% | Potency [4] | Potency [5] | Potency [6] | Potency [7] | Potency [8] | Potency [9] | Potency [10] | Potency [11] | Potency [12] | Potency [13] | Potency [14] | Potency [15] | Potency [16] | Potency [17] | Potency [18] | Potency [19]

CCCCNC(=O)NS(=O)(=O)c1ccc(C)cc1
inactive: Potency [1] | Potency [2] | max response [3] -2.16% and 5.08% and 4.55% | Potency [4] | Potency [5] | Potency [6] | Potency [7] | Potency [8] | Potency [9] | Potency [10] | Potency [11] | Potency [20] | Potency [12] | Potency [13] | Potency [14] | Potency [15] | Potency [16] | Potency [17] | Potency [18] | Potency [19]

Oc1ccccc1
inactive: Potency [1] | Potency [2] | max response [3] 1.54% [middle of 5 runs] | Potency [4] | Potency [5] | Potency [6] | Potency [7] | Potency [8] | Potency [9] | Potency [10] | Potency [11] | Potency [12] | Potency [13] | Potency [14] | Potency [15] | Potency [16] | Potency [18] | Potency [19]

CC12CCC(CC1)C(C)(C)O2
inactive: Potency [1] | Potency [2] | max response [3] -1.4% and 0.858% and 5.76% | Potency [4] | Potency [5] | Potency [6] | Potency [7] | Potency [8] | Potency [9] | Potency [10] | Potency [11] | Potency [20] | Potency [12] | Potency [13] | Potency [14] | Potency [15] | Potency [16] | Potency [17] | Potency [18] | Potency [19]

C=C(C)C(=O)OCC(C)O (stereo not given)
inactive: Potency [1] | Potency [2] | max response [3] 1.34% and 8.53% and -3.84% | Potency [4] | Potency [5] | Potency [6] | Potency [7] | Potency [8] | Potency [9] | Potency [10] | Potency [11] | Potency [20] | Potency [12] | Potency [13] | Potency [14] | Potency [15] | Potency [16] | Potency [17] | Potency [18] | Potency [19]

NC(=O)c1cccnc1
inactive: Potency [1] | Potency [2] | max response [3] 9.96% and -1.91% and 6.24% | Potency [4] | Potency [5] | Potency [6] | Potency [7] | Potency [8] | Potency [9] | Potency [10] | Potency [11] | Potency [20] | Potency [12] | Potency [13] | Potency [14] | Potency [15] | Potency [16] | Potency [18] | Potency [19]

O=C1O[C@H]([C@@H](O)CO)C(O)=C1O
inactive: Potency [1] | Potency [2] | max response [3] 5.34% [middle of 5 runs] | Potency [4] | Potency [5] | Potency [6] | Potency [7] | Potency [8] | Potency [9] | Potency [10] | Potency [11] | Potency [20] | Potency [12] | Potency [13] | Potency [14] | Potency [15] | Potency [16] | Potency [17] | Potency [18] | Potency [19]

Cc1ncc([N+](=O)[O-])n1C
inactive: Potency [1] | Potency [2] | max response [3] 6.42% and -0.882% and 0.401% | Potency [4] | Potency [5] | Potency [6] | Potency [7] | Potency [8] | Potency [9] | Potency [10] | Potency [11] | Potency [20] | Potency [13] | Potency [14] | Potency [15] | Potency [16] | Potency [17] | Potency [18] | Potency [19]
48.3 µM (active) and inactive: Potency [12]

CC(=O)Nc1c(I)c(NC(C)=O)c(I)c(C(=O)O)c1I
inactive: Potency [1] | Potency [2] | max response [3] 8.14% and 7% and 2.59% | Potency [4] | Potency [5] | Potency [6] | Potency [7] | Potency [8] | Potency [9] | Potency [10] | Potency [11] | Potency [20] | Potency [12] | Potency [13] | Potency [14] | Potency [15] | Potency [16] | Potency [18] | Potency [19]

C/C=C/C=C/C(=O)O
inactive: Potency [1] | Potency [2] | max response [3] 4.62% and 7.49% | Potency [4] | Potency [5] | Potency [6] | Potency [7] | Potency [8] | Potency [9] | Potency [10] | Potency [11] | Potency [20] | Potency [12] | Potency [13] | Potency [14] | Potency [15] | Potency [16] | Potency [17] | Potency [18] | Potency [19]
